Values joined by “and” are separate entries in the source; they are usually repeats but may differ in a detail not shown here. Identical values can stand only once. Records with an inconclusive call do not appear. More than one record can exist for a structure, and the calls need not agree. Active and inactive are the calls of the source. How the source made its calls: active means hit-call score of the fitted dose curve at least 0.9, where 1 is the maximum; inconclusive means response in the unintended direction; inactive means score below 0.9.

Retinoic acid receptor RXR-alpha (Homo sapiens), sequence (P19793 whole entry, looked up, the tested form may be a part): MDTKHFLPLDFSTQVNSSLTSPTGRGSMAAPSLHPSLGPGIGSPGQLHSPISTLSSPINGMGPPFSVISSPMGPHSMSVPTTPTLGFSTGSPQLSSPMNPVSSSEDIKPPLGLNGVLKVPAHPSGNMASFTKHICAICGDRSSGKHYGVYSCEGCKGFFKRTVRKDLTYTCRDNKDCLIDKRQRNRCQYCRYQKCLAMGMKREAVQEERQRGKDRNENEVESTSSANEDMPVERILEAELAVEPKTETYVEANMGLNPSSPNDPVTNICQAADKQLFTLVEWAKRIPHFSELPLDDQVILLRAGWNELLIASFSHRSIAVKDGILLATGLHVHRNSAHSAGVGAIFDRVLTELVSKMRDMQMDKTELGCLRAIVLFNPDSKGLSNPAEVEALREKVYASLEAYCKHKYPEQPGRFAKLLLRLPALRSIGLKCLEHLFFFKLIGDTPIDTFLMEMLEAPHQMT

The assay concerns the target Retinoic acid receptor RXR-alpha (Homo sapiens) (UniProt P19793). As to the kind of experiment: OT_NURR1_NURR1RXRa_0480: Odyssey Thera (OT) 8-hour HEK293T Protein Complementation Assay for Nurr1/retinoid X receptor (RXR) (AID 2283385). On the procedure: OT_NURR1_NURR1RXRa_0480 is a cell-based assay that uses HEK293T, a human kidney cell line, with measurements taken at 8 hours after chemical dosing in a 384-well plate.OT_NURR1_NURR1RXRa_0480 is one of one assay component(s) measured or calculated from the OT_NURR1_NURR1RXRa_0480 assay. It is designed to make measurements of protein fragment complementation, a form of binding reporter, as detected with fluorescence intensity signals by Protein-fragment Complementation technology.Data from the assay component OT_NURR1_NURR1RXRa_0480 was analyzed into 1 assay endpoint. This assay endpoint, OT_NURR1_NURR1RXRa_0480, was analyzed in the positive analysis fitting direction relative to DMSO as the negative control and baseline of activity. Using a type of binding reporter, measures of receptor for gain-of-signal activity can be used to understand the binding at the pathway-level as they relate to the gene RXRA. Furthermore, this assay endpoint can be referred to as a primary readout, because the performed assay has only produced 1 assay endpoint. To generalize the intended target to other relatable targets, this assay endpoint is annotated to the nuclear receptor intended target family, where the subfamily is non-steroidal.
Protein-fragment complementation assay, or PCA, is a method for the identification and quantification of protein-protein interactions. In the PCA, the proteins of interest ("bait" and "prey") are each covalently linked to fragments of a third protein (e.g. DHFR, which acts as a "reporter"). Interaction between the bait and the prey proteins brings the fragments of the reporter protein in close proximity to allow them to form a functional reporter protein whose activity can be measured.
For `Clc1ccc(C2(Cn3cncn3)CC(Br)CO2)c(Cl)c1` (stereo not given), the call was inactive.

Consider `COP(=O)(OC)O/C(=C\Cl)c1cc(Cl)c(Cl)cc1Cl`, for which the AC50 – broadly, the concentration giving half of the maximal activity seen – is 4.45 µM (active).

As for `CCOP(=S)(OCC)Oc1nc(Cl)c(Cl)cc1Cl`, the AC50 is 83.4 µM (active) and 71 µM (active).

Consider `C=CC#N`, for which the molecule was called inactive.

In the case of `COc1ccc(C=O)cc1OC`, the call was inactive.

Take `O=C(Cc1ccccc1)c1ccccc1`: the molecule was classed as inactive.

`Fc1ccc(C2(Cn3cncn3)OC2c2ccccc2Cl)cc1` (stereo not given): the outcome was inactive.

On to `CC(=O)c1cc(C(C)(C)C)cc2c1CCC2(C)C`, for which the AC50 is 74.2 µM (active).

As for `CN(C)N=O`, the call was inactive.

Consider `Cn1sc(Cl)cc1=O`, for which the result was inactive.

For `CC(C)c1cccc(C(C)C)c1O`, the molecule was called inactive.

Consider `COP(=S)(OC)Oc1ccc(Sc2ccc(OP(=S)(OC)OC)cc2)cc1`, for which the molecule was classed as inactive.

Take `OCc1ccco1`: the molecule was classed as inactive.

As to `CCCCCCCCSC(=O)Oc1cc(Cl)nnc1-c1ccccc1`, the molecule was called inactive.

Consider `CC12CC1(C)C(=O)N(c1cc(Cl)cc(Cl)c1)C2=O` (stereo not given), for which the outcome was inactive.

Consider `CNC(=O)O/N=C/C(C)(C)S(C)=O` (stereo not given), for which the molecule was called inactive.

With `Cc1ccccc1N`, the outcome was inactive.

Take `CC(C)(C)c1cc(O)ccc1O`: the outcome was inactive and the AC50 is 69.5 µM (active).

In the case of `NC(=O)O`, the molecule was classed as inactive.

In the case of `CCOC(=O)Nc1cccc(OC(=O)Nc2ccccc2)c1`, the call was inactive.

Turning to `Clc1ccc(COC(Cn2ccnc2)c2ccc(Cl)cc2Cl)cc1` (stereo not given), the AC50 is 11.2 µM (active).

Regarding `Clc1nc(Cl)nc(Cl)n1`, the call was inactive.

For `Cl/C=C/Cl`, the molecule was called inactive.

Turning to `COc1ccc(C=O)cc1`, the outcome was inactive.

Take `Cc1ccccc1C(=O)Nc1cccc(OC(C)C)c1`: the result was inactive.

Regarding `O=C/C=C/c1ccccc1`, the outcome was inactive.

As to `CCCCCCCCc1ccc(O)cc1`, the call was inactive.

Turning to `CC(C)(C)CC(C)(C)c1ccc(O)cc1`, the AC50 was 11.3 µM (active) and 11.2 µM (active).

As for `CCOP(=S)(OCC)SCSP(=S)(OCC)OCC`, the molecule was called inactive.

`BrCCBr`: the call was inactive.

Turning to `O=C(O)C(F)(F)C(F)(F)C(F)(F)C(F)(F)C(F)(F)C(F)(F)F`, the outcome was inactive.

In the case of `ClC1(Cl)C2(Cl)C3(Cl)C4(Cl)C(Cl)(Cl)C5(Cl)C3(Cl)C1(Cl)C5(Cl)C24Cl` (stereo not given), the outcome was inactive.

With `C=CCc1ccc(OC)cc1`, the outcome was inactive.

`CCC(=O)C(CC(C)N(C)C)(c1ccccc1)c1ccccc1` (stereo not given): the molecule was classed as inactive.

Consider `c1cc[c]([Hg][c]2ccccc2)cc1`, for which the AC50 is 29.7 µM (active).

Turning to `ClC(Cl)=C(Cl)C(Cl)=C(Cl)Cl`, the outcome was inactive.

For `COc1cc(OC)nc(NC(=O)NS(=O)(=O)c2ncccc2C(=O)N(C)C)n1`, the molecule was called inactive.

`O=C(O)C(Cl)(Cl)Cl`: the outcome was inactive.

On to `C[C@]12CCC(=O)C[C@@H]1CC[C@@H]1[C@@H]2CC[C@]2(C)[C@@H](O)CC[C@@H]12`, for which the molecule was called inactive.
